In PubChem BioAssay AID1159580 (chemical genetic matrix, 2015):
Values joined by “and” are separate entries in the source; they are usually repeats but may differ in a detail not shown here. Equal values may be shown once. About 2,000 (36%) of roughly 5,500 compounds were called active. Inconclusive results (about 18%) are left out. Rule as the data show it: active = normalized growth mostly below about 0.91 (no sharp cut-off); inconclusive = no clear call, values can overlap the other calls; inactive = mostly above about 0.92. This is one part of the list.

Assay: chemical genetic growth profiling, strain panel (AID 1159580);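 also: tested at 20 µM; growth read once vehicle control cultures reached saturation at 30 °C; 1 = growth at the plate median or of vehicle wells; lower values mean less growth of the strain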
Conditions: S. cerevisiae deletion strains, growth OD
[1] = locus YPL055C, strain LGE1, stronger effect = lower value
[2] = locus YPL241C, strain CIN2, stronger effect = lower value

Measured: normalized growth

Cc1cc(C)c(NC(=O)C[C@H](CC(=O)O)c2cccc3ccccc23)c(C(=O)N2CCC3(CCCC3)CC2)c1
inactive: locus YAL040C, strain CLN3, stronger effect = lower value 1.01 | locus YCL061C, strain MRC1 (second series), stronger effect = lower value 0.986 | locus YDR363W, strain ESC2, stronger effect = lower value 0.973 | locus YER002W, strain NOP16, stronger effect = lower value 0.975 | locus YGR078C, strain PAC10, stronger effect = lower value 0.972 | locus YGR229C, strain SMI1, stronger effect = lower value 1.01 | locus YMR263W, strain SAP30, stronger effect = lower value 0.995 | locus YNL175C, strain NOP13, stronger effect = lower value 0.976 | locus YNL197C, strain WHI3, stronger effect = lower value 0.964 | locus YNL224C, strain SQS1, stronger effect = lower value 0.977 | locus YNL322C, strain KRE1, stronger effect = lower value 0.99 | locus YOR083W, strain WHI5 (second series), stronger effect = lower value 0.977 | [1] 0.972 | [2] 0.987

CC(C)(C#N)O[C@@H]1O[C@H](CO)[C@@H](O)[C@H](O)[C@H]1O
inactive: locus YAL013W, strain DEP1, stronger effect = lower value 1 | locus YAL021C, strain ccr4, stronger effect = lower value 1.01 | locus YAL026C, strain drs2, stronger effect = lower value 1 | locus YAL030W, strain snc1, stronger effect = lower value 1 | locus YBL061C, strain skt5, stronger effect = lower value 0.998 | locus YBR009C, strain hhf1, stronger effect = lower value 1 | locus YBR021W, strain FUR4, stronger effect = lower value 1.1 | locus YBR023C, strain chs3, stronger effect = lower value 1 | locus YBR171W, strain sec66, stronger effect = lower value 1.01 | locus YBR229C, strain ROT2, stronger effect = lower value 0.997 | locus YBR231C, strain swc5, stronger effect = lower value 0.998 | locus YBR279W, strain paf1, stronger effect = lower value 1.01 | locus YCL011C, strain gbp2, stronger effect = lower value 1.01 | locus YCL016C, strain dcc1, stronger effect = lower value 1 | locus YCL029C, strain bik1, stronger effect = lower value 0.993 | locus YCL069W, strain vba3, stronger effect = lower value 0.997 | locus YCR088W, strain abp1, stronger effect = lower value 1.01 | locus YDL005C, strain med2, stronger effect = lower value 0.993 | locus YDL035C, strain GPR1, stronger effect = lower value 1.02 | locus YDL040C, strain nat1, stronger effect = lower value 1.01 | locus YDL074C, strain BRE1, stronger effect = lower value 1.02 | locus YDL101C, strain DUN1, stronger effect = lower value 1.01 | locus YDL185W, strain tfp1, stronger effect = lower value 0.983 | locus YDL192W, strain arf1, stronger effect = lower value 0.988 | locus YDR001C, strain nth1, stronger effect = lower value 1.01 | locus YDR069C, strain doa4, stronger effect = lower value 1.03 | locus YDR101C, strain arx1, stronger effect = lower value 0.997 | locus YDR137W, strain rgp1, stronger effect = lower value 1.02 | locus YDR150W, strain NUM1, stronger effect = lower value 1.02 | locus YDR159W, strain sac3, stronger effect = lower value 0.965 | locus YDR162C, strain NBP2, stronger effect = lower value 1.05 | locus YDR195W, strain ref2 0.98 | locus YDR297W, strain sur2, stronger effect = lower value 1.01 | locus YDR318W, strain mcm21, stronger effect = lower value 1 | locus YDR334W, strain swr1, stronger effect = lower value 1 | locus YDR335W, strain msn5, stronger effect = lower value 1 | locus YDR388W, stronger effect = lower value 0.992 | locus YDR392W, strain spt3, stronger effect = lower value 1.02 | locus YDR502C, strain sam2, stronger effect = lower value 0.998 | locus YEL003W, strain gim4, stronger effect = lower value 1.01 | locus YEL037C, strain rad23, stronger effect = lower value 1.01 | locus YEL061C, strain CIN8 (second series), stronger effect = lower value 1.02 | locus YEL061C, strain CIN8, stronger effect = lower value 1 | locus YER015W, strain faa2, stronger effect = lower value 0.998 | locus YER016W, strain bim1, stronger effect = lower value 0.999 | locus YER110C, stronger effect = lower value 0.985 | locus YER111C, strain swi4, stronger effect = lower value 1.01 | locus YER155C, strain BEM2 (second series), stronger effect = lower value 1.02 | locus YER155C, strain BEM2, stronger effect = lower value 0.99 | locus YER167W, strain BCK2, stronger effect = lower value 1.01 | locus YFR010W, strain ubp6, stronger effect = lower value 1.01 | locus YGL078C, strain dbp3, stronger effect = lower value 0.989 | locus YGL086W, strain mad1, stronger effect = lower value 0.997 | locus YGL167C, strain pmr1, stronger effect = lower value 1 | locus YGL173C, strain kem1, stronger effect = lower value 1 | locus YGL227W, strain vid30, stronger effect = lower value 1 | locus YGL240W, strain doc1, stronger effect = lower value 1.01 | locus YGL248W, strain PDE1, stronger effect = lower value 1.01 | locus YGL253W, strain hxk2, stronger effect = lower value 1 | locus YGR135W, strain pre9, stronger effect = lower value 0.975 | locus YGR252W, strain gcn5, stronger effect = lower value 0.979 | locus YHR013C, strain ard1, stronger effect = lower value 0.996 | locus YHR027C, strain rpn1, stronger effect = lower value 0.984 | locus YHR030C, strain SLT2, stronger effect = lower value 0.997 and 1.06 | locus YHR079C, strain IRE1 (second series), stronger effect = lower value 0.994 | locus YHR079C, strain IRE1, stronger effect = lower value 1.07 | locus YHR094C, strain hxt1, stronger effect = lower value 0.984 | locus YHR129C, strain ARP1, stronger effect = lower value 1 | locus YHR142W, strain chs7, stronger effect = lower value 1 | locus YHR200W, strain rpn10, stronger effect = lower value 0.995 | locus YIL066C, strain RNR3, stronger effect = lower value 1.02 | locus YIL073C, strain SPO22, stronger effect = lower value 1 | locus YIL125W, strain kgd1, stronger effect = lower value 1 | locus YIR030C, strain dcg1, stronger effect = lower value 0.998 | locus YJL092W, strain hpr5, stronger effect = lower value 1 | locus YJL095W, strain BCK1 (second series), stronger effect = lower value 1.01 | locus YJL095W, strain BCK1, stronger effect = lower value 1.05 and 0.974 | locus YJL115W, strain asf1, stronger effect = lower value 0.999 | locus YJL129C, strain trk1, stronger effect = lower value 1.03 | locus YJL134W, strain LCB3, stronger effect = lower value 0.993 | locus YJL154C, strain vps35, stronger effect = lower value 1.01 | locus YJL164C, strain tpk1, stronger effect = lower value 1 | locus YJL166W, strain qcr8, stronger effect = lower value 1.01 | locus YJL168C, strain set2, stronger effect = lower value 1 | locus YJL187C, strain SWE1 (second series), stronger effect = lower value 1.03 | locus YJL187C, strain SWE1, stronger effect = lower value 1 | locus YJR043C, strain POL32, stronger effect = lower value 1.02 | locus YJR066W, strain TOR1, stronger effect = lower value 0.981 | locus YJR075W, strain HOC1, stronger effect = lower value 1.02 | locus YKL009W, strain mrt4, stronger effect = lower value 0.982 | locus YKL068W, stronger effect = lower value 0.998 | locus YKL085W, strain MDH1 (second series), stronger effect = lower value 1.01 | locus YKL085W, strain MDH1, stronger effect = lower value 1.01 | locus YKL160W, strain elf1, stronger effect = lower value 1 | locus YKL190W, strain CNB1, stronger effect = lower value 1.02 | locus YKR001C, strain vps1, stronger effect = lower value 1 | locus YKR026C, strain gcn3, stronger effect = lower value 0.997 | locus YKR091W, strain srl3, stronger effect = lower value 1 | locus YLL001W, strain dnm1, stronger effect = lower value 1.01 | locus YLL026W, stronger effect = lower value 0.99 | locus YLL041C, strain sdh2, stronger effect = lower value 1.01 | locus YLR027C, strain aat2, stronger effect = lower value 1 | locus YLR039C, strain RIC1, stronger effect = lower value 1.05 | locus YLR058C, strain SHM2, stronger effect = lower value 1.01 | locus YLR102C, strain apc9, stronger effect = lower value 0.983 | locus YLR113W, strain HOG1, stronger effect = lower value 0.999 | locus YLR221C, strain rsa3, stronger effect = lower value 1.03 | locus YLR258W, strain gsy2, stronger effect = lower value 1.01 | locus YLR262C, strain YPT6 (second series), stronger effect = lower value 1.01 | locus YLR262C, strain YPT6, stronger effect = lower value 1.07 | locus YLR268W, strain sec22, stronger effect = lower value 1 | locus YLR320W, strain mms22, stronger effect = lower value 0.999 | locus YLR330W, strain CHS5, stronger effect = lower value 0.994 | locus YLR342W, strain FKS1 (second series), stronger effect = lower value 1.02 | locus YLR342W, strain FKS1, stronger effect = lower value 1 | locus YLR357W, strain rsc2, stronger effect = lower value 0.971 | locus YLR370C, strain arc18, stronger effect = lower value 1 | locus YLR371W, strain rom2, stronger effect = lower value 0.982 | locus YLR384C, strain iki3, stronger effect = lower value 0.986 | locus YLR418C, strain cdc73, stronger effect = lower value 1.01 | locus YML016C, strain PPZ1, stronger effect = lower value 0.987 | locus YML032C, strain rad52, stronger effect = lower value 1.01 | locus YML120C, strain ndi1, stronger effect = lower value 0.994 | locus YML124C, strain tub3, stronger effect = lower value 0.994 | locus YMR058W, strain fet3, stronger effect = lower value 0.999 | locus YMR078C, strain ctf18, stronger effect = lower value 0.976 | locus YMR125W, strain sto1, stronger effect = lower value 1 | locus YMR129W, stronger effect = lower value 0.996 | locus YMR205C, strain PFK2, stronger effect = lower value 1.02 | locus YMR223W, strain ubp8, stronger effect = lower value 0.984 | locus YMR231W, strain pep5, stronger effect = lower value 0.996 | locus YMR307W, strain GAS1, stronger effect = lower value 0.96 | locus YNL067W, strain RPL9B, stronger effect = lower value 1.04 | locus YNL071W, strain lat1, stronger effect = lower value 1.01 | locus YNL183C, strain NPR1, stronger effect = lower value 0.973 | locus YNL209W, strain ssb2, stronger effect = lower value 1.01 | locus YNL233W, strain BNI4, stronger effect = lower value 1.02 | locus YNL248C, strain rpa49, stronger effect = lower value 0.984 | locus YNL250W, strain rad50, stronger effect = lower value 0.978 | locus YNL271C, strain bni1, stronger effect = lower value 0.987 | locus YNL298W, strain CLA4, stronger effect = lower value 0.987 | locus YNL307C, strain MCK1, stronger effect = lower value 1.02 | locus YNL322C, strain KRE1 (second series), stronger effect = lower value 0.993 | locus YNR049C, strain mso1, stronger effect = lower value 1 | locus YNR052C, strain pop2, stronger effect = lower value 0.984 | locus YOL006C, strain TOP1, stronger effect = lower value 1.06 | locus YOL012C, strain htz1 0.871 | locus YOL147C, strain pex11, stronger effect = lower value 0.995 | locus YOR001W, strain rrp6, stronger effect = lower value 1.01 | locus YOR061W, strain CKA2, stronger effect = lower value 0.997 | locus YOR069W, strain VPS5, stronger effect = lower value 0.99 | locus YOR070C, strain gyp1, stronger effect = lower value 1.01 | locus YOR080W, strain dia2, stronger effect = lower value 1.01 | locus YOR083W, strain WHI5, stronger effect = lower value 1.01 | locus YOR106W, strain vam3, stronger effect = lower value 1.04 | locus YOR136W, strain idh2, stronger effect = lower value 0.985 | locus YOR144C, strain elg1, stronger effect = lower value 0.997 | locus YOR184W, strain ser1, stronger effect = lower value 1.03 | locus YOR231W, strain MKK1, stronger effect = lower value 1.01 | locus YOR265W, strain rbl2, stronger effect = lower value 1.01 | locus YOR270C, strain vph1, stronger effect = lower value 1.22 | locus YOR290C, strain snf2, stronger effect = lower value 1.02 | locus YOR316C, strain cot1, stronger effect = lower value 0.983 | locus YPL051W, strain arl3, stronger effect = lower value 1.01 | [1] 1.06 | locus YPL078C, strain atp4, stronger effect = lower value 1.01 | locus YPL106C, strain sse1, stronger effect = lower value 0.985 | locus YPL240C, strain hsp82, stronger effect = lower value 0.995 | [2] 1.01 | locus YPL256C, strain CLN2, stronger effect = lower value 1.06 | locus YPR119W, strain clb2, stronger effect = lower value 0.996 | locus YPR141C, strain kar3, stronger effect = lower value 0.982 | locus YPR163C, strain tif3, stronger effect = lower value 0.997 | locus YPR167C, strain met16, stronger effect = lower value 1.01 | strain wtn01, stronger effect = lower value 0.984
